Assay results taken from PubChem BioAssay AID504894 (National Center for Advancing Translational Sciences (NCATS), 2011).
The campaign covered roughly 330,000 compounds. Fewer than 10 were called active. Calls follow the shape of the dose curve; as a rule, active = well fitted activation curve with a large enough effect; inconclusive = small, poorly fitted or top-dose-only effect, or another doubt; inactive = no such curve, though single readings can be large or run the other way. Not all results are given here.

Assay: Activators of T cell receptors: qHTS campaign; also: % of control where 0% means no effect
Settings: primary human leukocytes, anti-CD3, IL-2 HTRF, 48 h; series mostly up to 9.22 µM; activation of IL-2 secretion: at the top concentration
Source text: Normally activation of naive T cells requires two signals. 1. A signal through the T cell receptor (TCR) which provides antigen specificity to the response. 2. Signals through co-stimulatory molecules, which are necessary for proliferation, survival and cytokine production. In the absence of co-stimulatory signals T cells are not effectively activated, and may even be rendered anergic or unresponsive to subsequent signaling. This lack of costimulation has been shown in multiple model systems to be a major factor in the limited strength and effectiveness of anti-tumor T cell responses. The goal of this project is to identify small molecule compounds that will stimulate T cell activation in the presence of TCR signaling but in the absence of co-stimulatory signals, thereby allowing activation of naive T cells in the absence of co-stimulation. Identification of such compounds would have clear experimental and clinical applications in instances where desirable antigen-specific immune responses are not generated due to a lack of co-stimulation, for example in the generation of anti-tumor responses. In collaboration between the National Cancer Institute and NIH Chemical Genomics Center, a high-throughput amenable screen was developed to discover small molecules that co-stimulate and activate human T cell receptors. The screen will be carried out using a novel homogeneous time resolved fluorescence energy transfer (HTRF) assay to measure production of the cytokine IL-2 by activated T cells and will be tested against the NIH Molecular Libraries Small Molecule Repository (MLSMR). NIH Chemical Genomics Center [NCGC] NIH Molecular Libraries Probe Centers Network [MLPCN] MLPCN Grant: MH090820-01 Assay Submitter (PI): Richard Hodes, National Cancer Institute, NIH
Primary human leukocytes are incubated with a-CD3 beads and compounds for 48 hr. The amount of secreted IL-2 is then assayed with a HTRF IL-2 kit. The presence of IL-2 cytokine captures the detection reagents and brings the a-IL-2-K and a-IL-2-d2 into close proximity. Upon excitation with 320nm light, the europium cryptate is capable of transferring energy to acceptor molecules within close proximity, resulting in acceptor molecule emission at 665nm.

Activation of IL-2 secretion, inactive:
COc1cccc(CC(=NO)c2cccc(OC)c2)c1 -1.64%
CC(NC(=O)c1ccccc1)C(=O)Nc1ccccc1 (stereo not drawn) -0.854%
COc1cc(/C=C/CNC[C@H]2O[C@@H](n3cnc(C(N)=O)n3)[C@H](O)[C@@H]2O)ccc1O 1.99%
COc1cc2c(cc1OC)C(Cc1cc(OC)c(OC)cc1[N+](=O)[O-])=NCC2 5.72%
Cc1ccc(-c2csc(C(C#N)=C(O)CN3CCN(C(=O)c4ccco4)CC3)n2)cc1 6.47%
CN(C)c1ccc(CSc2ccccc2)cc1 -1.78%
COc1cc(C(=O)CCc2ccc3c(c2)OCO3)cc(OC)c1OC 8.7%
O=c1[nH]c2c(c(=O)n1-c1ccccc1)CCO2 -1.41%
CN(C(=O)c1cccc(NC(=O)Cc2ccc(NC(=O)C3CCCN(C(=O)C4CCCC4)C3)cc2)c1)C1CCC1 (stereo not drawn) -4.37%
CC(=O)c1cccc(-c2ccc(CN3C(CC(C)C)C(=O)N(Cc4cn(CC5CCCCC5)nn4)CCS3(=O)=O)cc2)c1 (stereo not drawn) 7.42%
N#CCc1c[nH]c2ccc([N+](=O)[O-])cc12 10.7%
O=c1c2ccccc2ncn1CCc1ccncc1 -2.16%
COc1cccc2c1C(=O)c1c(O)c3c(c(O)c1C2=O)CC(O)(C(C)=NNC(=O)c1ccc(Cl)c(Cl)c1)CC3OC1CC(N)C(O)C(C)O1 (stereo not drawn) 1.92%
O=c1ccn([C@@H]2O[C@H](CNS(=O)(=O)c3cc4ccccc4s3)[C@@H](O)[C@H]2O)c(=O)[nH]1 -47.4%
CCCCN1CC(COCc2ccccc2)OCCS1(=O)=O (stereo not drawn) -2.23%
COc1ccc(OC)c(Cc2cnc3nc(N)nc(N)c3c2C)c1 -1.86%
CCC1([N+](=O)[O-])COC(c2ccc(C(C)C)cc2)OC1 (stereo not drawn) -4.78%
CC1C(C)N(C(=O)CCl)c2ccccc2N1C(=O)CCl (stereo not drawn) -0.0701%
OCC(O)C1OCOC(C(O)CO)C1O (stereo not drawn) 4.15%
CC1=CC(=NNS(=O)(=O)c2ccc([N+](=O)[O-])cc2)CC(C)(C)C1 7.06%
C#CCOCCOCCOCCNc1nc(N2CCOCC2)nc(N2CCN(C(=O)[C@H](Cc3ccc(O)cc3)n3cc(CCO)nn3)CC2)n1 -9.96%
COc1ccc(Cl)cc1C=CC=Nc1ccc(S(N)(=O)=O)cc1 6.08%
O=C(O)C(CCc1ccccn1)c1ccccc1 (stereo not drawn) 0.56%
COc1ccc(C(=O)Nc2cccc(/C=C(/CCC(=O)O)c3nc4ccccc4s3)c2)cc1 5.18%
O=[N+]([O-])c1ccc(NS(=O)(=O)c2ccccc2)c(Cl)c1 0.637%
OC(COc1ccccc1)CN1CCN(c2cccc(Cl)c2)CC1 (stereo not drawn) 5.71%
COc1cc2c(cc1CNC[C@H]1O[C@@H](n3cnc(C(N)=O)n3)[C@H](O)[C@@H]1O)OCO2 15%
CCc1nnc(NC(=O)c2cc(S(=O)(=O)N3CCN(CC)CC3)ccc2Cl)s1 2.5%
O=C(NNc1nc(N2CCCC2)nc(N2CCCC2)n1)c1ccccc1 -3.33%
Nc1ccc2[nH]c(=S)sc2c1 6.49%
CCCC(O)(c1ccccc1)C(c1ccccc1)c1ccccn1 (stereo not drawn) -4.1%
COc1ccc(Cl)cc1C=CC=NNC(=O)c1ccncc1 -0.951%
COc1cccc2oc(CCc3ccccc3)cc(=O)c12 -2.9%
Nc1ccc2c(c1)C(O)c1ccc(Cl)cc1-2 (stereo not drawn) 0.187%
COc1ccc(CNCCCNCc2ccc(OC)c(OC)c2)cc1OC -0.561%
O=S(=O)(Nc1ccc2ccccc2c1)N1CCCCC1 1.29%
C[C@@H]1NS(=O)(=O)c2cc(Cl)ccc2O[C@@H]1c1ccccc1 0.528%
O=[N+]([O-])c1ccc(COc2ccccc2CN2CCOCC2)cc1 -5.64%
Cc1nc2ccccc2c(C(=O)O)c1-c1ccccn1 -0.737%
O=C1NC(=O)C(CCc2ccccc2)(c2ccccc2)N1 (stereo not drawn) -11.2%
O=c1oc2ccccc2c(=O)c2ccccc12 -4.64%
c1ccc(C(=NNc2nc3ccccc3s2)c2ccccn2)cc1 -17.9%
Cc1ccc(OCCNC(=O)c2cccc(S(=O)(=O)N3CCN(Cc4ccccc4)CC3)c2)cc1 -0.64%
O=C(NCCc1ccccc1)c1c[nH]c2ccc(F)cc2c1=O 3.03%
CNN/C(N=Cc1ccc([N+](=O)[O-])s1)=N\S(=O)(=O)c1cc(C)c(Cl)cc1SCc1ccccc1 0.19%
O=C1OC(Cc2ccccc2)C(c2ccccc2)C1=O (stereo not drawn) 0.207%
COc1ccc(S(=O)(=O)N2CCc3ccccc32)cc1C(=O)Nc1cc(S(C)(=O)=O)ccc1Cl 4.1%
CN(O)C(=S)c1ccccc1 3.76%
CC(C)C[C@H]1CN([C@@H](CC(C)C)CN2CCC[C@@H]2CN2C(=O)C(=O)NC[C@@H]2Cc2ccccc2)C(=O)C(=O)N1CCc1ccccc1 3.01%
COc1cc(C2c3cc4c(cc3C(O)C3COC(=O)C23)OCO4)cc(OC)c1OC (stereo not drawn) -6.83%
Cc1cc(C)c(C=NNc2nc3c([nH]2)c(=O)n(C)c(=O)n3C)c(C)c1 -2.46%
C#CCOCCOCCOCCNc1nc(N2CCN(C(=O)Cn3cc(CCO)nn3)CC2)nc(N2CCN(C(=O)[C@H](CCCCN)n3cc(CCCC)nn3)CC2)n1 -0.341%
C[C@]12CCC(=O)C=C1C=CC1C2CC[C@@]2(C)C1CC[C@@]21CCC(=O)O1 (stereo partly drawn) -6.09%
CC(=O)Nc1ccc(C(=O)Nc2cc(S(=O)(=O)N3CCOCC3)ccc2N2CCOCC2)cc1 5.5%
C=CC(=O)Nc1ccc(Nc2ccnc(Nc3ccc(N4CCN(C)CC4)cc3)n2)cc1 7.98%
Cc1ccc(C)c(S(=O)(=O)N(C)c2ccc(OC(=O)C3CCN(C(=O)c4ccc(F)cc4)CC3)cc2)c1 3.39%
Cc1c(NS(=O)(=O)c2cccc(C(=O)Nc3ccc(SC(F)F)cc3)c2)c(=O)n(-c2ccccc2)n1C -2.41%
C[C@@H]1ON(C)[C@H]2C[C@H]3c4cc(N5CCN(C)CC5)ccc4CCN3C(=O)[C@@H]12 6.04%
Cc1onc(-c2c(F)cccc2Cl)c1C(=O)Nc1cccc(S(=O)(=O)N2CCCCC2)c1 5.63%
O=C(CC1Sc2ccccc2NC1=O)NNc1ccc(Cl)c(Cl)c1 (stereo not drawn) -9.29%
CCC(=O)N1CCc2cc(Br)c(S(=O)(=O)NCCN3CCCCC3CC)cc21 (stereo not drawn) -2.39%
CC(C)Cn1cnc2c(SCc3ccc(Cl)cc3)nc(N)nc21 0.446%
O=C1NCC(c2ccccc2)(c2ccccc2)C(=O)N1 -1.83%
COC[C@@H]1NS(=O)(=O)c2ccc(Br)cc2O[C@H]1c1ccccc1 6.54%
CN1CCC(N(C)C(=O)c2ccc(Cl)c(S(=O)(=O)Nc3ccc(Cl)cc3)c2)CC1 1.82%
Cc1cc2c(cc1C)NC1(C[C@H]3CCC(=O)N4CC[C@@H](C1)[C@@H]34)C(=NC(C)(C)CC(C)(C)C)N2 (stereo partly drawn) -11.4%
CN(C(=O)c1cccc(NC(=O)Cc2ccc(NC(=O)C3CCCN(C(=O)C4CC4)C3)cc2)c1)C1CC1 (stereo not drawn) -3.14%
O=C1/C(=C\c2ccc(O)cc2)CCC1CNc1ccc(Cl)cc1 (stereo not drawn) -0.0826%
O=C1C2C3C=CC(C3)C2C(=O)N1c1ncc([N+](=O)[O-])s1 (stereo not drawn) 0.761%
NNc1cccc(C=Cc2ccccc2)cc1=O -0.278%
COc1ccc(-c2nnc(-c3ccc4ccccc4c3)o2)cc1 -0.347%
Cc1nc(N)sc1-c1ccccc1 6.41%
NC(=O)C1(Nc2ccc(-c3ccccc3)cc2)CCCC1 -6.79%
CCN(CC)CCCN1C(=O)C(=O)/C(=C(/O)c2c(C)nc3ccccn23)C1c1ccc(C)o1 (stereo not drawn) -1.01%
O=C1OC(Oc2ccc(Br)cc2)(c2ccccc2)c2ccccc21 (stereo not drawn) 10.2%
CN(C)C(=S)N=c1ssc(=S)n1Cc1ccco1 3.1%
CN(C(=O)c1cccc(NC(=O)Cc2cccc(NC(=O)C3CCCN(C(=O)C4CC4)C3)c2)c1)C1CCC1 (stereo not drawn) 0.256%
O=C(NNC(=O)c1ccccc1O)c1ccccc1O -2.99%
O=C1CC(c2ccccc2)C(=O)N2C(=O)CC(c3ccccc3)C(=O)N12 (stereo not drawn) -4.84%
Nc1ccc2c(c1)C(=Cc1cccnc1)c1ccccc1-2 -2.17%
CC(=O)c1ccc(NC(=O)C(C)OC(=O)c2ccc(NS(=O)(=O)c3ccc4[nH]c(=O)[nH]c4c3)cc2)cc1 (stereo not drawn) 2.02%
CCOc1ccccc1NC(=S)C(=C([O-])c1ccc2c(c1)OCCO2)[n+]1ccc(CC)cc1 -5.5%
O=C1C(Cl)=C(Oc2ccccc2)C(=O)c2ccccc21 -2.03%
CSc1ncnc2c1ncn2CC(=O)C1CCC2C3CCC4=CC(=O)CCC4(C)C3CCC12C (stereo not drawn) 1%
O=S(=O)(O)c1cc2onnc2c2ccccc12 0.823%
CCOC(=O)c1ccc2[nH]c(C)c(CN3CCN(C)CC3)c(=O)c2c1 2.26%
COC1=CC(=O)OC(c2ccc(OC)cc2)C1 (stereo not drawn) -4.88%
CCOC(=O)c1ccccc1OC(=O)Oc1ccccc1C(=O)OCC 12.8%
COc1ccc(CCN2CC(C(=O)OCC(=O)NCc3ccccc3Cl)CC2=O)cc1OC (stereo not drawn) 10.2%
O=C(CNC(=O)c1cc(S(=O)(=O)N2CCOCC2)ccc1N1CCCC1)Nc1ccc(F)c(F)c1 2.72%
COc1cc2[nH]c(O)c(C=O)c2cc1OC 1.43%
Cc1ccc(Nc2c(O)nc[nH]c2=O)cc1C -0.131%
NC(=O)C1(Nc2ccc([N+](=O)[O-])cc2)CCCC1 -2.68%
O=C1COc2c1ccc(O)c2O -2.28%
O=C(Cc1ccc(Cl)cc1)c1ccccc1 -1.31%
c1ccc2c(c1)OC1OC2Oc2ccccc21 -1%
CCc1ccc(C(=O)C(C)OC(=O)CN2C(=O)NC3(CCCC3)C2=O)cc1 (stereo not drawn) 0.426%
CCOC(=O)C1CCCN(C(=O)Cn2ncc3c(=O)oc4ccc(C)cc4c32)C1 (stereo not drawn) 3.09%
CC(=O)OCC1(O)CC23CCC4c5ccoc5CCC4(C)C2CCC1C3 (stereo not drawn) -4.8%
CC(=O)CSc1nc(CCc2ccccc2)c(C#N)c(=O)[nH]1 -2.27%
CCN(CC)CCCC(C)n1c2nc(=O)[nH]c(=O)c-2nc2cc(Cl)ccc21 (stereo not drawn) -2.28%
c1ccc(-c2c[nH]c(-c3ccccc3)c2)cc1 -2.6%
O=C(NCC1(N2CCCCC2)CCCCC1)c1cccc(S(=O)(=O)Nc2ccccc2Cl)c1 -1.93%
